PubChem BioAssay AID1712 (National Center for Advancing Translational Sciences (NCATS), 2009)
Results filed as inconclusive are left out. Active and inactive are the calls of the source. The call rests on the fitted dose curve; in most records, active means well fitted curve in the direction sought with a large enough effect; inconclusive means small, poorly fitted or top-dose-only effect, or effect the other way, or another doubt; inactive means no such curve, though single readings can be large or run the other way.

molecular target: Amyloid-beta precursor protein (Homo sapiens) (UniProt P05067); assay: Assay for Inhibitors of the fibrillization of the Beta-Amyloid Protein Fragment, A-beta 1-42; conditions: A-beta 1-42 fibrillization, ThT fluorescence, 4 h; series mostly up to 80 µM
Text: NIH Molecular Libraries Probe Production Network [MLPCN] NIH Chemical Genomics Center [NCGC] MLPCN Grant: X01 MH083262-01 Assay Provider: Carlo Ballatore, University of Pennsylvania NCGC Assay Overview: The microtubule-associated protein tau is an abundant protein in the axons of neurons that stabilizes microtubules. With its ability to modulate microtubule dynamics, tau contributes directly or indirectly, to key structural and regulatory cellular functions. Particularly important is the influence tau exerts on axonal transport, which allows signaling molecules, trophic factors and other essential cellular constituents to travel along the axons. Under pathological conditions, tau becomes sequestered into insoluble aggregates called neurofibrillary tangles. This phenomenon is believed to have pathological consequences by promoting axonal transport deficits that ultimately lead to synaptic dysfunction and neuronal loss. Beta-amyloid protein undergoes a similar type of aggregation as tau and is implicated in the pathology of Alzheimer's disease. To examine the selectivity of tau fibrillization inhibitors, compounds were tested in an in vitro assay for fibrillization of the beta-amyloid fragment, A-beta 1-42. Crystal, A. S., Giasson, B. I., Crowe, A., Kung, M. P., Zhuang, Z. P., Trojanowski, J. Q., and Lee, V. M. Y. (2003) Journal of Neurochemistry 86, 1359-1368.
NCGC Assay Protocol Summary: Synthetic A-beta 1-42 aliquots were reconstituted to 2 mg/ml in DMSO and then diluted to 15 uM in 25 mM Tris, pH 7.0 buffer to which test compound was added at 50 uM final concentration, or at several concentrations ranging from 0.16-40 uM. The reaction mixtures were dispensed at 25 ul/well into a 384-well plate and then incubated at 37 C for 4 hrs. Upon completion of the reaction, 25 ul of 25 uM ThT was added to each well followed by ThT fluorescence readings as described above for K18PL.

Sequence of Amyloid-beta precursor protein (Homo sapiens) (P05067 whole entry, looked up, the tested form may be a part): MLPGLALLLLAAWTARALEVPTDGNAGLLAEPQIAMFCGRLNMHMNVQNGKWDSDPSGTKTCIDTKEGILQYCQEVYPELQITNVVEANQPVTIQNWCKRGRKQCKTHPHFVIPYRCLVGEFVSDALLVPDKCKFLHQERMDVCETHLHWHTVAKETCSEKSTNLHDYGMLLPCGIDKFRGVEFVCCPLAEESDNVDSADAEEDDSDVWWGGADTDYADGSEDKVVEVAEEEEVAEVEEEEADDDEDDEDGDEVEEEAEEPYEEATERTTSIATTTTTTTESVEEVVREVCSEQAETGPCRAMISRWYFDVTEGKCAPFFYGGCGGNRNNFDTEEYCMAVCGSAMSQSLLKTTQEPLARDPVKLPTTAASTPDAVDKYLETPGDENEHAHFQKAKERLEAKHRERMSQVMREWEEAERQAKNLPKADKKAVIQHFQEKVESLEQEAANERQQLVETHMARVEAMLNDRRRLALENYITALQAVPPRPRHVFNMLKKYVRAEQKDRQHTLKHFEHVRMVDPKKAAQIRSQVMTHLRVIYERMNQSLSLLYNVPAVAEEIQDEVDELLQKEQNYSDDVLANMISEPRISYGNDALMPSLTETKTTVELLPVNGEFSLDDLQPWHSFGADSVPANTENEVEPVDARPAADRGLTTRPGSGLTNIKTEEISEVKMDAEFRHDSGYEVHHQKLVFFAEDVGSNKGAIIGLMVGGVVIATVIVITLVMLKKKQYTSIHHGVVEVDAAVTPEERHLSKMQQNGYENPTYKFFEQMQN

outcome, inactive:
Nc1nn(-c2ccccc2)c(=O)c2c(N)scc12
CCOC(=O)c1nn(-c2ccccc2F)c(=O)c2c(N)scc12
CCOC(=O)c1ccc(-n2nc(C(=O)OCC)c3csc(N)c3c2=O)cc1
Nc1scc2c(C(=O)N3CCOCC3)nn(-c3ccccc3)c(=O)c12
NC(=O)c1nn(-c2ccccc2)c(=O)c2c(N)scc12
COc1ccc(-n2nc(C(=O)O)c3csc(N)c3c2=O)cc1
Nc1scc2c(CO)nn(-c3ccccc3)c(=O)c12
O=S(=O)(c1ccc2c(c1)OCCO2)N1CCN(c2nc(-c3ccccc3)nc3ccccc23)CC1
CCOC(=O)c1nn(-c2ccc(C)c(C)c2)c(=O)c2c(N)scc12
Cc1ccc(S(=O)(=O)N2CCN(c3nc(-c4ccccc4)nc4ccccc34)CC2)cc1
CC(=O)Nc1sc(C)c2cnn(-c3ccccc3)c(=O)c12
CCOC(=O)c1nn(-c2ccccc2)c(=O)c2c(N)scc12
COc1ccc(NC(=O)CSc2nnc(CCC(=O)Nc3ccc(C)c(Cl)c3)n2C)cc1
